The source of these data is PubChem BioAssay.

Assay [1] can be described thus: yeast TOR pathway RPL19A-GFP modulators, primary screen, cell-based, S. cerevisiae, multiplex flow cytometry (AID 1862; in the data active = percent of DMSO control GFP below about 86%;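 also: lower values mimic rapamycin by blocking the RPL19A rise seen in DMSO cells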). Particulars: S. cerevisiae RPL19A-GFP strain, flow cytometry fluorescence, 3 h; at 10 µM; stronger effect = lower value.
Assay [2] is described as follows: modulators of MEP2-GFP levels in yeast, primary screen, S. cerevisiae, multiplex flow cytometry (AID 1867;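 active = GFP response, as percent of the DMSO control, above the screen-wide mean plus 3 SD, about 139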;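 also: median GFP channel fluorescence of barcode-gated MEP2-GFP cells measured by flow cytometry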). Conditions: S. cerevisiae MEP2-GFP strain, 3 h, at 10 µM, stronger effect = higher value, 100% means same as DMSO wells.
The nature of assay [3]: modulators of CIT2-GFP expression in yeast, primary screen, S. cerevisiae, GFP fusion, multiplex flow cytometry (AID 1870;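 active = percent response above a set limit, the screen-wide mean plus 3 SD, cut at about 130% in these data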;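 also: barcoded CIT2-GFP strain pooled with four other GFP strains with rapamycin as positive control; median GFP fluorescence per well over plate mean of DMSO wells so 100% = DMSO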). Conditions: 3 h, at 10 µM, stronger effect = higher value.
Assay [4] is described as follows: modulators of LAP4-GFP expression in yeast, primary screen, S. cerevisiae, multiplex flow cytometry (AID 1873;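 active = GFP signal, as percent of the solvent control, above the screen mean plus 3 SD, about 149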). Particulars: 3 h, at 10 µM, stronger effect = higher value.
A short description of assay [5]: modulators of AGP1-GFP expression in yeast TOR pathway, primary screen, cell-based, multiplex flow cytometry, S. cerevisiae (AID 1887;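 active = GFP signal above the screen-wide mean plus 3 SD, that is over about 124.5% of the solvent control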;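 also: AGP1-GFP fusion strain of S. cerevisiae within a five-strain barcoded multiplex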). Conditions: 3 h, at 10 µM, stronger effect = higher value.
Assay [6] in a line: inhibitors of CD8+ T cell-vesicle binding, pilot screen, LFA-1/ICAM-1 modulator project, MLPCN validation set, flow cytometry (AID 2523;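 active = response below a set limit, under 55% cells CD8-positive and vesicle-bound, and CD8 cells' 90th-percentile brightness under 279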;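 as to vesicle binding response: mean PE anti-B7-1 fluorescence of CD8+ cells relative to row control; 100% = QL9-loaded vesicles with DMSO vehicle in the same plate row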). Particulars: 2C mouse CD8+ T cells, at 7 µM, stronger effect = lower value; double positive events: measured here: CD8+/vesicle+ event percentage.
Assay [7] has as its target Integrin beta-1 (Homo sapiens) + Integrin alpha-4 (Homo sapiens) (UniProt P13612+P05556). Kind of assay: inhibition of HUTS-21 binding to VLA-4, pilot screen, VLA-4 allosteric modulator project, U937 cells, HUTS-21 mAb, flow cytometry, validation set (AID 2674;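 active = inhibition above 50%, about 3 SD of the validation set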;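 also: antibody binding induced by the VLA-4 ligand LDV present at three times its Kd; 0% = LDV ligand with antibody and no compound and 100% = antibody without LDV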). Particulars: HUTS-21 LIBS mAb binding, at 6.7 µM, stronger effect = higher value, binding induced by LDV ligand.
A short description of assay [8]: superoxide lowering in aged yeast cells, pilot screen, validation compound set (AID 2706;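 active = superoxide response below 65% of plate, a cut near 3 SD across the whole screen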;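 also: yeast exposed to compound for one week at 30 degrees C before staining; 100% = mean of all compound wells on the same plate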). Particulars: S. cerevisiae aging, superoxide DHE fluorescence; at 10 µM; stronger effect = lower value.
Assay [9] addresses Beta-adrenergic receptor kinase 1 (Homo sapiens) (UniProt P25098). Kind of assay: GRK2 binders displacing RNA aptamer, biochemical, validation, human GRK2, bead flow cytometry (AID 488806). Particulars: bead-bound GRK2, FAM-aptamer displacement, at 10 µM, stronger effect = higher value.
For assay [10], the target named is Beta-2 adrenergic receptor (Homo sapiens) (UniProt P07550). Kind of assay: beta2AR agonists driving receptor internalization, pilot screen, cell-based, FAP fluorogen, flow cytometry, validation set (AID 504459;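 active = percent response above 42, roughly 3 SD of non-fluorescent test compounds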;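 also: agonist-driven loss of surface beta2AR via internalization measured by FAP dye flow cytometry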). Particulars: Am2.2-beta2AR cells, FAP surface receptor flow cytometry; at 10 µM; stronger effect = higher value.
Chain of Beta-2 adrenergic receptor (Homo sapiens) (P07550 whole entry, looked up): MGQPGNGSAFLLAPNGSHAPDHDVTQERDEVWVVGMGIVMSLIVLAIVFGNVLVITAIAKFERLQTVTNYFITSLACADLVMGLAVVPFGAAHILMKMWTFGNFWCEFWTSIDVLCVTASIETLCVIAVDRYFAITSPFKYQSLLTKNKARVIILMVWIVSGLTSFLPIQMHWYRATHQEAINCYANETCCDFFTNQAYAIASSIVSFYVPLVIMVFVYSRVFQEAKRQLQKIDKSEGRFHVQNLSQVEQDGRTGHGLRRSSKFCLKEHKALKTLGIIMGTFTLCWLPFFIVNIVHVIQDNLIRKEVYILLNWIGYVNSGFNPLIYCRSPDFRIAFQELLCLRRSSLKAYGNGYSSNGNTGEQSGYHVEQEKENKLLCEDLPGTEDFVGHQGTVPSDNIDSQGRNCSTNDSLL
In assay [11] the target is AP-2 complex subunit beta (Homo sapiens) (UniProt P63010). Kind of assay: inhibitors of arrestin peptide binding to AP2, pilot screen, biochemical, validation set, GST-AP2 beads, flow cytometry (AID 504541;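 active = inhibition above 54%, about 3 SD of non-fluorescent compounds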;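 also: AP2 carries R879A mutation and is captured from E. coli lysate; bead-bound FITC arrestin peptide fluorescence measuring arrestin peptide binding to AP2; 0% = DMSO wells and 100% = excess unlabeled arrestin peptide control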). Conditions: FITC arrestin peptide, at 10 µM, stronger effect = higher value, AP2 beta2 appendage fragment, R879A mutant.
Chain of AP-2 complex subunit beta (Homo sapiens) (P63010 whole entry, looked up, the tested form may be a part, one chain of several): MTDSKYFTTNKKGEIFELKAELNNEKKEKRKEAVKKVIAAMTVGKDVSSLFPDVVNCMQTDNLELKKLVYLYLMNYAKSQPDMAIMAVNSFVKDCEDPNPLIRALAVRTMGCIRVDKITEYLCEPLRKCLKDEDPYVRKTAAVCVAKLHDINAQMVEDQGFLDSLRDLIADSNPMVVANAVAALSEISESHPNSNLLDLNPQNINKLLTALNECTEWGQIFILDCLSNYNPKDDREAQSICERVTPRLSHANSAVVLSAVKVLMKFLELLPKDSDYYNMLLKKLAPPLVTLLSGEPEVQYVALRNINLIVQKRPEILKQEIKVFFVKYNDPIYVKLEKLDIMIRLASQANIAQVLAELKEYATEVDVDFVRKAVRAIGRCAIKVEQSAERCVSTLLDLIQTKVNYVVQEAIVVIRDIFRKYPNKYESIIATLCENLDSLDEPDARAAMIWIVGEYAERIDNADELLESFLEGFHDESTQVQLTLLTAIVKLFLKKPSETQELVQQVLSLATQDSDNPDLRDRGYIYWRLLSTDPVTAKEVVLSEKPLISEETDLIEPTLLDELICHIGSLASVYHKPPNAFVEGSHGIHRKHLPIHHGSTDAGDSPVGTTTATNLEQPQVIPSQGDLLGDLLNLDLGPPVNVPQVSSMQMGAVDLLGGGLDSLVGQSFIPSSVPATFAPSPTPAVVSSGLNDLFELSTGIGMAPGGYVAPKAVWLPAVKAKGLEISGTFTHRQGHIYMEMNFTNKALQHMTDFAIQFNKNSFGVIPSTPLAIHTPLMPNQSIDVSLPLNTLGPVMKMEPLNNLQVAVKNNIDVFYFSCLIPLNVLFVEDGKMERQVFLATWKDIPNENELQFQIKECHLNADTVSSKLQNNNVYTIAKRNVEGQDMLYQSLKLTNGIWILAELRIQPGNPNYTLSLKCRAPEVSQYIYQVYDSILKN
A short description of assay [12]: yeast V-ATPase proton transport modulators, S. cerevisiae, pHLuorin, HTS validation (AID 504600; in the data active = response above about 15%;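 also: plate controls were DMSO for no effect and reference compound for full effect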). Particulars: S. cerevisiae pHLuorin cytosolic pH, at 10 µM, stronger effect = higher value.
In assay [13] the test system is anti-desmoglein-3 scFv antibody binding to human DSG3. Kind of assay: inhibitors of anti-DSG3 scFv binding to DSG3, pilot screen, biochemical, validation compound set, bead-based, flow cytometry (AID 588368;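 active = binding below the plate cutoff, the plate median minus 3 SD, with a reading above zero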;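 also: signal is the median channel fluorescence of bead-bound GFP antibody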). Particulars: Protein G beads, DSG3-Fc, scFv-GFP binding, at 10 µM, stronger effect = lower value.
Assay [14] in a line: inhibitors of fungal efflux pumps CDR1, CDR2, MDR1, pilot screen, validation compound set, multiplex, phenotypic (AID 588506;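 active = efflux inhibition above 0.42, the validation set average plus 4 SD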;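 also: Nile Red retained in cells so higher fluorescence means more efflux inhibition; 0 = negative control wells and 1 = enniatin B 25 µM full block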). Particulars: S. cerevisiae pump-expressing triplex, Nile Red efflux flow cytometry; at 10 µM; stronger effect = higher value; the pumps come from Candida albicans.
In assay [15] the target is ATP-binding cassette sub-family B member 6 (Homo sapiens) (UniProt Q9NP58). Briefly: ABCB6 transporter inhibitors, pilot screen, K562-ABCB6 cells, flow cytometry, validation set (AID 588550;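 active = inhibition above the screen-wide mean plus 3 SD, about 51%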;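 also: 0% = DMSO wells and 100% = benzethonium chloride 70 µM positive control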). Conditions: K562-ABCB6 porphyrin accumulation, 1 h, at 10 µM, stronger effect = higher value.
Chain of ATP-binding cassette sub-family B member 6 (Homo sapiens) (Q9NP58 whole entry, looked up): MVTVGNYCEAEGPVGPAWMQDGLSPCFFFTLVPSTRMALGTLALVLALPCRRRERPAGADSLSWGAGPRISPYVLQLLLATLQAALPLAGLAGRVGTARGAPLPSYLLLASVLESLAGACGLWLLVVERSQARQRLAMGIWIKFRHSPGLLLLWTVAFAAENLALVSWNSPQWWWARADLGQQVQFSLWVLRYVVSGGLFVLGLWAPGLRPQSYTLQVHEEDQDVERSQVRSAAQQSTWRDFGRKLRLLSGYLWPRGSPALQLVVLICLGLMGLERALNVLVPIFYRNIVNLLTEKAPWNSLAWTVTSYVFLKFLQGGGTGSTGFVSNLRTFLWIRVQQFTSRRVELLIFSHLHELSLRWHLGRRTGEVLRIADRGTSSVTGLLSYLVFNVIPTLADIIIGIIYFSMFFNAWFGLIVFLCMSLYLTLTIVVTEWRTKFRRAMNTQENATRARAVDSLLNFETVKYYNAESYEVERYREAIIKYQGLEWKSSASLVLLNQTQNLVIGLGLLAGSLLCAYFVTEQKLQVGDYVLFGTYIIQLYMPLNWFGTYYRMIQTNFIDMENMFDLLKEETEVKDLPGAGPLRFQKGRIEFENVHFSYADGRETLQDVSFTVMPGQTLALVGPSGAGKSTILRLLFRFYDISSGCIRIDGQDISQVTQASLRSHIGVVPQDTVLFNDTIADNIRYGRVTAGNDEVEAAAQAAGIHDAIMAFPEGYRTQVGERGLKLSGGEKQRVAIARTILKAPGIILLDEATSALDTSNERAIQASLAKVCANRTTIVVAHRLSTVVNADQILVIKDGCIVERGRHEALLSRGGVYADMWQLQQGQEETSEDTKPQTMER
A short description of assay [16]: promoters of myeloid differentiation in arrested cells, primary screen, cell-based, GFP/MAC1 double positive, flow cytometry, validation set (AID 588685;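 active = differentiation response of at least 50%, scaled between solvent and reference control, from cells with both markers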;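 also: compound exposure lasts four days before antibody staining and flow analysis; 0% = DMSO wells and 100% = 5 µM fulvestrant positive control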). Particulars: ER-HoxA9 marrow cells, stronger effect = higher value, normalized: vehicle 0, fulvestrant 100.

SMILES strings stand for the structures. Results filed as inconclusive are left out. Activity calls are given as the source filed them.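 The calls were made as follows, unless noted: active = aptamer binding inhibition above 30%, about 3 SD of noise from non-fluorescent compounds; inactive = inhibition at or below 30%.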

Chain of Integrin beta-1 (Homo sapiens) + Integrin alpha-4 (Homo sapiens) (P05556 whole entry, looked up): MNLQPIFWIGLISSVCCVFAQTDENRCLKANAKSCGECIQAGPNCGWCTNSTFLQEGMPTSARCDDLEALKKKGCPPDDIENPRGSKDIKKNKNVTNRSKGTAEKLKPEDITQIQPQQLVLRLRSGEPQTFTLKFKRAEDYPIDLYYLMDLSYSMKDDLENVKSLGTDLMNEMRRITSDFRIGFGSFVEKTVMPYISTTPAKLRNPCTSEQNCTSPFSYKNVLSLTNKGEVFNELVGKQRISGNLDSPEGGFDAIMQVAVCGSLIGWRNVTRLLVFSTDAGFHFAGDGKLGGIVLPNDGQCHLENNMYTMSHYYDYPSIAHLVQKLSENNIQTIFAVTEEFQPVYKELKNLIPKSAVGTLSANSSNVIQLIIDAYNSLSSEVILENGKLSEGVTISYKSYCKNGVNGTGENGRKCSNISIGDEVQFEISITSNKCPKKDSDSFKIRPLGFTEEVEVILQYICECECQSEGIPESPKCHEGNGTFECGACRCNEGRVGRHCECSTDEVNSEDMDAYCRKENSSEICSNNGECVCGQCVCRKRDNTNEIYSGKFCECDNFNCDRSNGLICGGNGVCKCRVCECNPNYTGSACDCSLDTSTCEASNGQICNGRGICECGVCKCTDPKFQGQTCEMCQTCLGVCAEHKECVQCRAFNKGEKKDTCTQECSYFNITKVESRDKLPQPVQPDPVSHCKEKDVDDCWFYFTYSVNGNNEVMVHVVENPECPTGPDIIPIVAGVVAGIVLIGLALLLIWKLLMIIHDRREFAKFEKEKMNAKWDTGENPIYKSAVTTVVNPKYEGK
Chain of Integrin beta-1 (Homo sapiens) + Integrin alpha-4 (Homo sapiens) (P13612 whole entry, looked up): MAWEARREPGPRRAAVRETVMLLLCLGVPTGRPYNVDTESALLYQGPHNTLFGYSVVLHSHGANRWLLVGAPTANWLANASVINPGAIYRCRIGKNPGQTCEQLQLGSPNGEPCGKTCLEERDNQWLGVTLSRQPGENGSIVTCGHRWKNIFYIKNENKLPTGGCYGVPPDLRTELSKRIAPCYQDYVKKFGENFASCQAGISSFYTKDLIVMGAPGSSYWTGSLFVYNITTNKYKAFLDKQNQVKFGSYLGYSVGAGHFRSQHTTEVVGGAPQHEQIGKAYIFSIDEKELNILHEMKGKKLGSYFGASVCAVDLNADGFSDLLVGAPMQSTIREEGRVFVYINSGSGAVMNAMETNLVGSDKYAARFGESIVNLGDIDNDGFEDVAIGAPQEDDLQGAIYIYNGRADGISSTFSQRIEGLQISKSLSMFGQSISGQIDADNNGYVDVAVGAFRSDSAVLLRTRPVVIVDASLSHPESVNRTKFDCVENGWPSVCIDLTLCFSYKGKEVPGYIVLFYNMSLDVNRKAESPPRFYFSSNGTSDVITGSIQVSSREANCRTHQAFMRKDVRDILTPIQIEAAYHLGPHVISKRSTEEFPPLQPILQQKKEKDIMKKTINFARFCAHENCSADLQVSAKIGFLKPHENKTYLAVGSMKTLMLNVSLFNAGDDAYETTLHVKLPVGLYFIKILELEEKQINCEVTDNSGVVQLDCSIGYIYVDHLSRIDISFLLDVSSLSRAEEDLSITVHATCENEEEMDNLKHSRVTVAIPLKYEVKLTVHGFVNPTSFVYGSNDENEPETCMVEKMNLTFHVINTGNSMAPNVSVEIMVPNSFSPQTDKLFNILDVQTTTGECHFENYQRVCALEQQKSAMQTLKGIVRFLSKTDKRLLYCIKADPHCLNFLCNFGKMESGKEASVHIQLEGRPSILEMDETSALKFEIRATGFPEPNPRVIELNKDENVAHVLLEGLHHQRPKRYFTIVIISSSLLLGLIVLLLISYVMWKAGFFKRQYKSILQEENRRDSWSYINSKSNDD
Chain of Beta-adrenergic receptor kinase 1 (Homo sapiens) (P25098 whole entry, looked up): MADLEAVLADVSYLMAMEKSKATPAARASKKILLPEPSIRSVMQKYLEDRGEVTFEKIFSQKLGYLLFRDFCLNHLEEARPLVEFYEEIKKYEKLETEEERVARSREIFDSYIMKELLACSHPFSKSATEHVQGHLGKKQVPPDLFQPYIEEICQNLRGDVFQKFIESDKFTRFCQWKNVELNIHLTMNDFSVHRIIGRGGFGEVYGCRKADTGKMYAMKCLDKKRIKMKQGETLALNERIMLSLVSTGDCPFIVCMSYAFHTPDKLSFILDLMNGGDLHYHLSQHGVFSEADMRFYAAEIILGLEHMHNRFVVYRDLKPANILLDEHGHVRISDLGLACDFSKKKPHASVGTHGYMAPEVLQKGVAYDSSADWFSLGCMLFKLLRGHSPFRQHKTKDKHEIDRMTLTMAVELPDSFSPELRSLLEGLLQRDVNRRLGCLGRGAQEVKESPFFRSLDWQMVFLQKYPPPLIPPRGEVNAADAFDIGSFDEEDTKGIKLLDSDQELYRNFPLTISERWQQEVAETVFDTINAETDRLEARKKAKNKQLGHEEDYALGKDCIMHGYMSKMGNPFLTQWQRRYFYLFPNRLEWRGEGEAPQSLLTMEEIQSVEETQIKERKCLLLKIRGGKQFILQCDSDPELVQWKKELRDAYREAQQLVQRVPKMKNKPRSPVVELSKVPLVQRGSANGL

As for `NC(=O)c1cnccn1`, in assay [1], the percent of DMSO control GFP was 101% (inactive). For the same compound, the GFP response vs DMSO in assay [2] and in [4] was 110% (inactive) throughout. Further, in assay [3], the percent response of DMSO control was 92.5% (inactive). The GFP response, % of DMSO in assay [5] is 111% (inactive). Also, the double positive events in [6] is 60.5%. In [6], the vesicle binding response was 240% (inactive). The inhibition in [7] was 10.8% (inactive); in assay [11] it was -9.13% (inactive); in assay [15], 2% (inactive). Besides, the superoxide response (% of plate) in [8] is 102% (inactive). For the same compound, in assay [9], the aptamer binding inhibition was 9% (inactive). Besides, the results for the response in [10] and in assay [12] were -6.65% (inactive) and 11.1% (inactive), respectively. The binding (% of control) in [13] is 102% (inactive). The efflux inhibition (fraction of control) in assay [14] is -0.09 (inactive). In addition, the differentiation response in assay [16] is 25.6% (inactive).

In the case of `COc1ccc([C@H]2[C@H](C(=O)OC(C)(C)C)N3N=Cc4ccccc4C3C23C(=O)c2ccccc2C3=O)cc1OC` (stereo not given in full), the percent of DMSO control GFP in assay [1] is 99.1% (inactive). Further, the GFP response vs DMSO is 106% (inactive) in [2] and 97.4% (inactive) in assay [4]. Moreover, in assay [3], the percent response of DMSO control is 97.7% (inactive). Also, in [5], the GFP response, % of DMSO is 89.1% (inactive). The double positive events in assay [6] worked out at 49.9%. In addition, in assay [6], the vesicle binding response is 39.2% (active). The inhibition in [7] is -45.5% (inactive); in assay [11], 61.9% (active); in assay [15], -27% (inactive). The superoxide response (% of plate) in assay [8] is 103% (inactive). In assay [9], the aptamer binding inhibition was -1% (inactive). For the same compound, the response was 35.3% (inactive) in [10] and -3.19% (inactive) in assay [12]. Also, the binding (% of control) in assay [13] was 96.8% (inactive). Besides, the efflux inhibition (fraction of control) in assay [14] is -0.06 (inactive). The differentiation response in assay [16] was -13.6% (inactive).

For the compound `Cc1ccc2c(c1)C(O)(C1COC(C)(C)CC1=O)C(=O)N2C` (stereo not given), in [1], the percent of DMSO control GFP was 107% (inactive). Also, the GFP response vs DMSO in assay [2] is 105% (inactive); in assay [4], 99.1% (inactive). Also, the percent response of DMSO control in assay [3] is 104% (inactive). In addition, the GFP response, % of DMSO in assay [5] is 98.8% (inactive). Also, in assay [6], the double positive events came out at 59.3%. Besides, the vesicle binding response in [6] was 214% (inactive). The figures for the inhibition in [7], in [11] and in assay [15] were 12.3% (inactive), -0.06% (inactive) and 12% (inactive), respectively. For the same compound, the superoxide response (% of plate) in [8] is 103% (inactive). Moreover, the aptamer binding inhibition in assay [9] was 2% (inactive). Moreover, the response was -0.64% (inactive) in assay [10] and -9.91% (inactive) in assay [12]. Besides, the binding (% of control) in assay [13] was 102% (inactive). Moreover, in assay [14], the efflux inhibition (fraction of control) was 0.05 (inactive). Also, the differentiation response in assay [16] is 23.2% (inactive).

In the case of `COc1ccc(C2=C(CN(C)C)C(c3ccccc3)c3ccccc3O2)cc1` (stereo not given), the percent of DMSO control GFP in assay [1] is 102% (inactive). Also, the results for the GFP response vs DMSO in assay [2] and in assay [4] were 105% (inactive) and 92% (inactive), respectively. Besides, the percent response of DMSO control in assay [3] was 96.6% (inactive). The GFP response, % of DMSO in assay [5] is 99.7% (inactive). Besides, the double positive events in assay [6] was found to be 61.4%. For the same compound, the vesicle binding response in [6] is 6270% (inactive). The results for the inhibition in assay [7], in assay [11] and in assay [15] were 3.7% (inactive), 12.1% (inactive) and 7% (inactive), respectively. For the same compound, the superoxide response (% of plate) in assay [8] was 102% (inactive). For the same compound, in [9], the aptamer binding inhibition was -2% (inactive). Moreover, the response is 10.4% (inactive) in [10] and -5.6% (inactive) in [12]. Also, the binding (% of control) in assay [13] is 104% (inactive). Also, in assay [14], the efflux inhibition (fraction of control) was -0.14 (inactive). Also, the differentiation response in assay [16] is 0.24% (inactive).

`c1ccc(-c2ccccn2)nc1`: the percent of DMSO control GFP in assay [1] was 103% (inactive). In addition, the GFP response vs DMSO in [2] was 112% (inactive); in [4] it was 101% (inactive). For the same compound, the percent response of DMSO control in assay [3] was 107% (inactive). Also, the GFP response, % of DMSO in assay [5] is 102% (inactive). Also, the double positive events in [6] stood at 54.1%. Further, the vesicle binding response in [6] is 157% (inactive). Also, the figures for the inhibition in [7], in assay [11] and in [15] were 6.95% (inactive), -7.99% (inactive) and 55% (active), respectively. In addition, in assay [8], the superoxide response (% of plate) was 96.7% (inactive). In addition, in assay [9], the aptamer binding inhibition was 8% (inactive). In addition, the response in assay [10] was -1.6% (inactive); in [12], -2.77% (inactive). In addition, the binding (% of control) in assay [13] was 101% (inactive). Besides, the efflux inhibition (fraction of control) in [14] was -0.08 (inactive). For the same compound, in assay [16], the differentiation response is -4.57% (inactive).
